Source: PubChem BioAssay (NCATS)
Results filed as inconclusive are left out. The source made the active and inactive calls. Calls follow the shape of the dose curve; as a rule, active = well fitted curve in the direction sought with a large enough effect; inconclusive = small, poorly fitted or top-dose-only effect, or another doubt; inactive = no such curve, though single readings can be large; an effect the other way counts as inactive or inconclusive.

Key:
[1] = target: Cytochrome P450 3A4 (Homo sapiens) (UniProt P08684); assay: qHTS Assay for Inhibitors and Substrates of Cytochrome P450 3A4 (AID 884); also: series mostly up to about 57 µM; nearly all actives have a fitted effect of over 50% in size
Chain of Cytochrome P450 3A4 (Homo sapiens) (P08684 whole entry, looked up): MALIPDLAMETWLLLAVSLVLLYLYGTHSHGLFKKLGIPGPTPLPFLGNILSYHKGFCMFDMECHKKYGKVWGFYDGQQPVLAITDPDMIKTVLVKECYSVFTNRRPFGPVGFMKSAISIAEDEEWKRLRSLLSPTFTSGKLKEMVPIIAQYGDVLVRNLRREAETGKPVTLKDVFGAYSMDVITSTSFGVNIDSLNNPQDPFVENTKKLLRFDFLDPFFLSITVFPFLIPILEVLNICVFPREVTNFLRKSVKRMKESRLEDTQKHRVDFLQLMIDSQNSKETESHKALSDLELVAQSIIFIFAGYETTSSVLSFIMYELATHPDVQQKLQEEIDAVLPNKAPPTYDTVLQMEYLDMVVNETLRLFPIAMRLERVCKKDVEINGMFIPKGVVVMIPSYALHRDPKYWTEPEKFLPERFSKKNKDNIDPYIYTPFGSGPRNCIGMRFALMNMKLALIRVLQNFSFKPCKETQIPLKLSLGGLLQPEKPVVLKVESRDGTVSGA
Summary of the method: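 20 nM human CYP3A4 with 25 uM Luciferin-PPXE (at KM) in 200 mM KPO4, preincubated 10 min with compound; NADPH regeneration started a 60 min RT reaction. Luciferin detected by luminescence, normalized to 57 uM ketoconazole as full inhibition.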

[2] = Cell Viability - LYMP2-001 (AID 921); also: series mostly up to about 92 µM; nearly all actives have a fitted effect of over 70% in size
Summary of the method: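 Human lymphoblastoid cells (Coriell), 2500 per well, were preincubated 5 hr at 37 C, then exposed to compounds in complete medium for 24 hr at 37 C. Cellular ATP was read by CellTiter-Glo luminescence; AC50 from Hill fits of concentration-response data.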

[3] = MultiTox-Fluor Cytotoxicity Assay - LYMP1-001 - Dead Cells (AID 946)
Summary of the method: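 In this qHTS, 15 uM tetraoctylammonium bromide defined 100% and DMSO defined basal activity. Lymphoblastoid cells (LYMP1-001, 2500 per well) received compound for 16 hr at 37 C before a fluorogenic dead-cell substrate readout at 485/520 nm.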

[4] = MultiTox-Fluor Cytotoxicity Assay - LYMP1-001 - Live Cells (AID 947)
[5] = Cell Viability - LYMP1-002 - Assay at 16 hr (AID 948)
Summary of the method: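 Human lymphoblastoid cells (LYMP1-002), 2500/well, were preincubated 5 hr at 37 C, then exposed to compounds for 16 hr at 37 C in complete medium. Cellular ATP was read by CellTiter-Glo luminescence after 30 min at room temperature; AC50 from Hill fits.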

[6] = MultiTox-Fluor Cytotoxicity Assay - LYMP1-002 - Dead Cells (AID 960); also: nearly all actives have a fitted effect of over 60% in size
Summary of the method: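 Acute cytotoxicity in a human lymphoblastoid line is scored as rising dead-cell protease signal after 16 hr exposure at 37 C, measured fluorometrically (485/520).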

[7] = MultiTox-Fluor Cytotoxicity Assay - LYMP1-003 - Dead Cells (AID 961); also: nearly all actives have a fitted effect of over 70% in size
Summary of the method: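 Acute toxicity is scored as increased dead-cell protease activity in human lymphoblastoid LYMP1-003 cells after 16 h compound exposure in complete culture medium. Activity is normalized to DMSO basal and 15 uM tetraoctylammonium bromide as full response.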

[8] = MultiTox-Fluor Cytotoxicity Assay - LYMP1-003 - Live Cells (AID 962);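 also: cytotoxic hits lower the live-cell protease signal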
Summary of the method: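 Cells plated at 2500 per well and incubated 5 hr; compounds added and incubated 16 hr at 37 C; MultiTox-Fluor reagent added for 60 min at room temperature; fluorescence of liberated AFC measured at 405/510 nm.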

[9] = Cell Viability - LYMP1-003 - Assay at 24 hr (AID 963)
Summary of the method: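 Acute toxicity in LYMP1-003 lymphoblastoid cells: 24 hr compound treatment at 37 C, ATP measured with CellTiter-Glo after 30 min at room temperature. AC50 derived by fitting the Hill equation to qHTS titrations.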

[10] = Cell Viability - LYMP1-003 - Assay at 40 hr (AID 964); also: series mostly up to about 92 µM; nearly all actives have a fitted effect of over 60% in size
Summary of the method: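 This qHTS cytotoxicity screen treats human lymphoblastoid cells (LYMP1-003) with compounds for 40 hr and quantifies cellular ATP via luciferase luminescence.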

[11] = Cell Viability - LYMP2-003 (AID 965);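 also: cells exposed to compounds for 24 h before reading; nearly all actives have a fitted effect of over 50% in size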
Summary of the method: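 Human lymphoblastoid cells (2500/well) were pre-incubated 5 hr at 37 C, then exposed to compounds over a concentration range for 24 hr at 37 C. Intracellular ATP was read by CellTiter-Glo luminescence; AC50 came from Hill-equation fits.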

[12] = Cell Viability - LYMP2-004 (AID 966); also: nearly all actives have a fitted effect of over 65% in size
Summary of the method: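 Acute toxicity is scored as a concentration-dependent drop in intracellular ATP, quantified by luciferase luminescence, in human lymphoblastoid cells exposed to compound for 24 hr. AC50 derives from Hill-equation modelling.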

[13] = Cell Viability - LYMP2-005 (AID 967); also: series mostly up to about 92 µM
Summary of the method: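 CellTiter-Glo luminescence (cellular ATP) read-out; LYMP2-005 lymphoblastoid cells, 2500/well, 5 h pre-incubation, then 24 h compound exposure at 37 C in complete medium. Tetraoctylammonium bromide positive control; AC50 by standard Hill fit.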

[14] = Cell Viability - LYMP2-009 (AID 968); also: series mostly up to about 92 µM; nearly all actives have a fitted effect of over 55% in size
[15] = Cell Viability - LYMP2-011 (AID 969); also: nearly all actives have a fitted effect of over 60% in size
Summary of the method: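 Acute toxicity is scored as a concentration-dependent drop in intracellular ATP of a human lymphoblastoid line after 24 hr treatment. Values are AC50s modeled with the Hill equation.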

[16] = Cell Viability - LYMP2-013 (AID 970); also: series mostly up to about 92 µM; nearly all actives have a fitted effect of over 55% in size
Summary of the method: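 Acute toxicity was measured in human lymphoblastoid cells (2500/well) exposed to compound titrations for 24 hr, with ATP luminescence (CellTiter-Glo) as read-out and AC50 fitted by Hill equation.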

[17] = Cell Viability - LYMP2-015 (AID 971); also: nearly all actives have a fitted effect of over 55% in size
Summary of the method: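 Acute toxicity was scored as a concentration-dependent drop in intracellular ATP in lymphoblastoid cells after 24 hr compound exposure in complete medium. Detection used CellTiter-Glo luciferase luminescence.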

[18] = Cell Viability - LYMP2-017 (AID 972); also: series mostly up to about 92 µM; nearly all actives have a fitted effect of over 55% in size
Summary of the method: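 Steps: plate 2500 lymphoblastoid cells per well; incubate 5 hr at 37 C; add compound across a concentration series and incubate 24 hr at 37 C; add CellTiter-Glo and read luminescence after 30 min at room temperature; fit Hill curves for AC50.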

[19] = Cell Viability - LYMP2-019 (AID 973); also: nearly all actives have a fitted effect of over 55% in size
Summary of the method: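 Cells plated at 2500/well and allowed 5 hr at 37 C before compound addition. After 24 hr incubation, CellTiter-Glo reagent was added, plates sat 30 min at room temperature, and luminescence was recorded.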

[20] = Cell Viability - LYMP2-021 (AID 974)
Summary of the method: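 Concentration-response cytotoxicity in a human lymphoblastoid line: 24 hr treatment at 37 C in complete culture medium, tetraoctylammonium bromide as positive control, luminescent ATP quantitation as viability measure.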

[21] = Cell Viability - LYMP2-023 (AID 975)
Summary of the method: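 Concentration-dependent drop in intracellular ATP measures acute cytotoxicity in a human lymphoblastoid line treated for 24 hours in complete culture medium. AC50 values are taken from Hill-equation fits of qHTS data.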

[22] = Cell Viability - LYMP2-025 (AID 976); also: series mostly up to about 92 µM
Summary of the method: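 In qHTS format, LYMP2-025 lymphoblastoid cells in complete culture medium received compound for 24 hr; ATP-based CellTiter-Glo signal gave viability, with AC50 derived by Hill equation.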

[23] = Cell Viability - LYMP2-006 (AID 978); also: series mostly up to about 92 µM; nearly all actives have a fitted effect of over 60% in size
Summary of the method: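 Human lymphoblastoid cells, 2500 per well, were preincubated 5 hr at 37 C, then exposed to compounds for 24 hr at 37 C in complete medium. Viability was read as intracellular ATP by CellTiter-Glo luminescence; AC50 from Hill-equation fits of qHTS concentration-response data.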

[24] = Cell Viability - LYMP2-007 (AID 979)
Summary of the method: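 Acute toxicity is scored as a concentration-dependent fall in intracellular ATP in human lymphoblastoid cells treated 24 hr at 37 C, measured by luciferase luminescence; Hill-equation modelling yields AC50.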

Measured: Potency

CCCOC(=O)c1ccccc1C(=O)OCCC
inactive: all assays above
